Screening data deposited in PubChem BioAssay by National Center for Advancing Translational Sciences (NCATS).
RE007 growth inh: less growth of the S. pombe RE007 Vpr strain | Potency, µM (doses to about 92.2 µM), inactives show top-dose activity change, negative = less growth, hits mostly inhibitors | S. pombe RE007 Vpr strain, BacTiter-Glo ATP luminescence, 24 h | AID 651644 | 360,000 compounds, 0.21% hits; active = well fitted falling curve with a large enough effect; inconclusive = small, poorly fitted or top-dose-only effect; inactive = no such curve, though single readings can be large or run the other way; also: % is scaled to controls: 0 for no effect and ±100 for the full control effect; nearly all actives have a fitted effect of over 50% in size
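Fission yeast strain RE007, carrying one chromosomally integrated HIV-1 vpr copy, was seeded at OD 0.01 in PMG+AL medium with 23 nL pinned compound. After 24 h at 30 °C and 99% humidity, viability was read by BacTiter-Glo luminescence.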
Sm TGR inh: inhibitors of Schistosoma mansoni thioredoxin glutathione reductase. Q962Y6. purified TGR, DTNB reduction, TNB absorbance 405 nm. Potency, µM (titrated, usually from 114 µM), inactives show at the top dose activity change, negative = inhibition, actives largely listed as inhibitors. 360,000 compounds, 3% hits. AID 485364; also: % is scaled to controls: 0 for no effect and ±100 for the full control effect; nearly all actives have a fitted effect of over 60% in size
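Kinetic colorimetric format: TGR-catalysed, NADPH-driven DTNB reduction monitored via TNB absorbance. Enzyme dispensed at 20 nM; compound exposure 15 min at room temperature before reaction start.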
SARS PLP yeast: inhibitors of SARS-CoV papain-like protease in yeast; AID 485353; Potency, µM (highest dose often 32.9 µM), inactives show at the highest dose activity, positive = growth rescue, most hits filed as activators; 330,000 compounds, 0.19% hits; S. cerevisiae expressing SARS-CoV PLpro, growth rescue; calls by dose curve; also: 0% is about no effect; nearly all actives have a fitted effect of over 55% in size
Tb PYK inh: inhibitors of Trypanosoma brucei pyruvate kinase | Q57TT1 | TbPYK enzyme, Kinase-Glo Plus ATP luminescence, 45 min | Potency, µM (titrated, usually from 76.8 µM), inactives show at the highest dose activity, negative = inhibition, hits mostly inhibitors | 410,000 compounds, 0.12% hits | AID 624173; also: % is scaled to controls: 0 for no effect and ±100 for the full control effect; nearly all actives have a fitted effect of over 50% in size
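In this concentration-response screen, enzyme-free wells defined baseline while DMSO plates tracked drift. Each reaction combined TbPYK, substrate, compound and 130 uM ADP for 45 min at room temperature. Kinase-Glo Plus luminescence gave the signal.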
LmPK inh: inhibitors of Leishmania mexicana pyruvate kinase; Q27686; purified LmPK, Kinase-Glo ATP luminescence, 1 h; Potency, µM (series often up to 57.5 µM), for inactives: at the top dose activity change, negative = inhibition, actives largely listed as inhibitors; 290,000 compounds, 0.37% hits; also: % is scaled to controls: 0 for no effect and ±100 for the full control effect
Target sequence (Q27686 whole entry, looked up): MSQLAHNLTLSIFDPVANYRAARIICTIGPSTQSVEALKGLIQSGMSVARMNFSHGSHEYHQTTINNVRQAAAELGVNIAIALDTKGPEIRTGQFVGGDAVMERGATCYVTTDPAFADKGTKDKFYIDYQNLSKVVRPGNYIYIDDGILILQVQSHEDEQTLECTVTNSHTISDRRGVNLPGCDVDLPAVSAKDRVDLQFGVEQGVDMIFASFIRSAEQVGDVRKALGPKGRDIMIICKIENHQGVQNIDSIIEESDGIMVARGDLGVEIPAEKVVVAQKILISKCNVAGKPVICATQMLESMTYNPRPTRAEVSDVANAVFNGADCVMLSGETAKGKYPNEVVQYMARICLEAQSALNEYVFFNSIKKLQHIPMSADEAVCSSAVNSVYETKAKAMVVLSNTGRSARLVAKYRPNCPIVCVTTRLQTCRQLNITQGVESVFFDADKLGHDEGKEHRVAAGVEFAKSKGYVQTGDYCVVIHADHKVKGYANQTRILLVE
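Kinase-Glo luminescence read after 1 h RT reaction of 0.1 nM LmPK with 0.5 mM PEP and 0.1 mM ADP. Activity scaled between uninhibited and enzyme-free controls.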
NS1 function inh: inhibitors of influenza NS1 protein function; Potency, µM (doses to about 46.1 µM), inactives show at the top dose activity, positive = more growth; 270,000 compounds, 0.4% hits; calls by dose curve; also: actives are rising curves; nearly all actives have a fitted effect of over 50% in size
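S. cerevisiae expressing influenza A NS1, grown in glucose, washed, then diluted 1:100 into pH 6.0 -URA galactose medium with 23 nl compound. Growth recovery read as OD600; NS1-free strain serves as control.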
Numbers without * were called inactive; ? = inconclusive; nt = no result given; [ ] = another dose, or the depositor's remark. The list is not random: actives were taken first. Their share in the collection is about 3.3%. Unless noted, calls follow the shape of the dose curve; as a rule, active = well fitted curve in the direction sought with a large enough effect; inconclusive = small, poorly fitted or top-dose-only effect, or another doubt; inactive = no such curve, though single readings can be large; an effect the other way counts as inactive or inconclusive. Potency is read from the fitted curve at half-maximal effect.

SMILES	RE007 growth inh	Sm TGR inh	SARS PLP yeast	Tb PYK inh	LmPK inh	NS1 function inh
CC(C)Cn1nc(NC(=O)c2ccco2)c2cc3ccccc3nc21	2.6%	50.1µM*	-1.6%	4.9%	-0.2%	-1.3%
CSc1ccc2c(c1)c(CCN)c(C)n2Cc1ccccc1Cl	nt	nt	nt	nt	nt	13.1%
O=C(Cn1nc(CNc2ccc(Br)cc2)[n+]2c1CCCCC2)c1ccc([N+](=O)[O-])cc1	6.5%	50.1µM*	-2.0%	-6.4%	3.4%	4.9%
COc1cc(C(=O)NC(=S)Nc2ccc(Cl)c(C(=O)O)c2)cc(OC)c1OC	4.8%	39.8µM*	1.2%	0.5%	0.7%	18.4%
COc1ccc(C[C@H]2CN3C(=NC[C@@H]3Cc3ccc(O)cc3)N2C[C@H](C)NC(=O)c2ccc(C)c(Br)c2)cc1	1.7%	39.8µM*	0.5%	-2.3%	3.6%	2.3%
O=C(CN1C(=O)CN=C(c2ccccc2)c2ccccc21)NCc1ccco1	11.9%	39.8µM*	0.9%	-2.4%	13.1%	-4.3%
COc1ccc(CN[C@H](C)C(=O)O)cc1	nt	nt	nt	nt	nt	-5.6%
Cn1c(=O)c([N+](=O)[O-])c(Cl)c2ccccc21	-5.4%	0.447µM*	-6.6%	-16.7%	-2.0%	-62.4%
COc1ccc(CN2CCc3nc(SCC(=O)Nc4cc(C)cc(C)c4)[nH]c(=O)c3C2)cc1	nt	1.9%	nt	2.1%	nt	nt
COc1cccc(-c2noc(CCCC(=O)NCc3ccco3)n2)c1	nt	44.7µM*	nt	-1.6%	nt	nt
CCc1ccc(OCc2ccc(C(=O)O)o2)cc1	2.4%	35.5µM*	-3.4%	3.9%	2.9%	-2.3%
Cc1cc(C)c(C(=O)COc2cccnc2[N+](=O)[O-])cc1C	-28.8%	15.8µM*	2.7%	-21.0%	11.3%	-24.9%
CC(C)=CC(=O)Nc1ccc(Cl)cc1	-15.8%	-5.4%	-2.1%	-10.6%	-19.4%	-1.7%
COc1ccc(-c2[nH]c(-c3cccc(OC)c3)nc2SCC(=O)Nc2ccc3c(c2)OCO3)cc1	nt	-14.2%	nt	-1.9%	nt	nt
COCCNC(=O)CS(=O)Cc1nc(-c2ccccc2C)oc1C (configuration not stated)	9.5%	39.8µM*	4.5%	-9.5%	2.2%	4.8%
COC(=O)C1=C(C)N(CCc2ccc(OC)c(OC)c2)C(=O)C1	-7.7%	0.0%	5.5%	-10.8%	-3.1%	13.1%
Cc1cc(C)n2cc(COc3ccc4ccccc4c3)nc2n1	-5.1%	-3.2%	9.9%	-9.7%	-0.1%	1.2%
O=C(C1=C[C@H](c2csc3ccccc23)C[C@H](OCc2ccc(CO)cc2)O1)N1CCN(Cc2ccccc2)CC1	-3.4%	14.1µM*	-4.2%	1.7%	6.3%	-37.4%
O=C(c1ccco1)n1c(=S)nc2ccccn21	-4.3%	50.1µM*	-4.9%	-18.6%	14.1µM*	-6.2%
COc1ccc2c(c1)CCc1c(C(=O)Nc3c(C)nn(Cc4ccc(C)cc4)c3C)noc1-2	nt	1.2%	nt	-1.6%	nt	nt
N=C(N)SCc1cccc(-c2nc3ccccc3c(=O)o2)c1	nt	nt	nt	nt	nt	-0.3%
COC(=O)c1ccccc1-c1ccc(C(c2c(C)[nH][nH]c2=O)c2c(C)[nH][nH]c2=O)o1	16.0%	-1.2%	-1.4%	-6.6%	5.8%	2.2%
CC(C)N(C(=O)COC(=O)c1ccccc1C(=O)c1ccc(Cl)c([N+](=O)[O-])c1)C(C)C	5.4%	-6.2%	-0.7%	0.6%	2.7%	nt
C/C(=N/NC(=O)c1cc(C2CC2)[nH]n1)c1cccs1	10.6%	-21.0%	-5.8%	-5.5%	22.4µM*	-5.4%
Cc1ncn(-c2ccccc2O)c1C	nt	nt	nt	nt	nt	0.0%
SMILES	RE007 growth inh	Sm TGR inh	SARS PLP yeast	Tb PYK inh	LmPK inh	NS1 function inh
CCOc1ccc(CCNC(=O)c2ccc3c(c2)NC(=O)C2CCCN32)cc1OCC (configuration not stated)	nt	50.1µM*	-1.8%	nt	-1.6%	4.3%
Cc1c(NC(=O)COc2ncnc3ccccc23)c(=O)n(-c2ccccc2)n1C	-4.6%	35.5µM*	2.2%	-2.8%	0.7%	-10.0%
COc1cccc(/C=N/NC(=O)c2ccoc2C)c1	-11.2%	-5.9%	-1.6%	-9.7%	12.6µM*	-9.1%
COc1ccccc1NC(=O)C1=C(C)Nc2nc(-c3ccco3)nn2C1c1cccc(C)c1 (configuration not stated)	nt	-32.6%	nt	-6.3%	nt	nt
Cc1ccc(/C(N)=N/OC(=O)c2cccc(F)c2)cc1	-14.1%	0.5%	7.8%	-3.0%	0.2%	-15.6%
CC1CCN(C2=NC(=O)/C(=C/c3ccccc3F)S2)CC1	-10.2%	-0.4%	-1.2%	-6.0%	-1.1%	-10.7%
O=C(CSc1ccc2nnc(-c3cccc(F)c3)n2n1)NCc1ccco1	-2.9%	?	-0.9%	-15.1%	2.1%	-2.0%
COC(=O)c1ccc(NC(=O)c2cccc(C)c2)cc1	-18.8%	89.1µM*	-10.0%	-4.6%	-5.0%	-21.4%
COC(=O)c1ccccc1SC1CC(=O)N(c2ccccc2)C1=O (configuration not stated)	-8.4%	50.1µM*	-13.7%	-0.3%	-1.6%	-19.0%
CCOCCCNC(=O)c1cc(=O)[nH]c2ccc(S(=O)(=O)N3CCCC3)cc12	nt	2.5%	nt	1.3%	nt	nt
CNc1oc(C)nc1S(=O)(=O)c1ccccc1	-4.2%	1.58µM*	0.8%	-2.6%	5.2%	3.2%
COc1ccc(C(=O)C2CCCN(C(=O)c3ccc(CSC)o3)C2)cc1F (configuration not stated)	0.6%	28.2µM*	7.2%	-5.8%	3.5%	17.8%
O=C(Nc1cccc(C(=O)O)c1)/C(=C\c1ccco1)NC(=O)c1ccccc1	1.1%	?	2.3%	-19.7%	6.5%	14.3%
O=C1c2ccccc2NC(c2ccc(-c3ccc(F)cc3)o2)N1O (configuration not stated)	nt	?	7.9%	-4.2%	nt	nt
COc1ccccc1N1CCN(S(=O)(=O)c2c(C)sc3ncn(CC(=O)N(C)c4ccc(C(C)C)cc4)c(=O)c23)CC1	nt	4.5%	nt	-8.2%	nt	nt
COc1ccc(-c2nc(Cn3c(SCc4cccc(C(F)(F)F)c4)nc4cccnc43)c(C)o2)cc1OC	nt	5.3%	nt	4.8%	nt	nt
COc1ccc(C2=NO[C@@H]3C(=O)N(c4cccc(C)c4C)C(=O)[C@H]23)cc1OC	9.0%	-14.3%	0.9%	2.2%	-6.7%	-46.9%
CC(C)c1nnc(NC(=O)CCS(=O)(=O)c2nc(-c3cccs3)cc(C(F)(F)F)n2)s1	-9.5%	20µM*	4.9%	-5.8%	5.8%	1.7%
Cn1nnc(NC(=S)NC(=O)c2cc3ccccc3o2)n1	-1.4%	25.1µM*	-0.6%	-6.7%	5.2%	-64.9%
CCOC(=O)C(C)(C)[C@H](O)C(C)C	nt	nt	nt	nt	nt	-5.3%
O=S(=O)(/N=C(\Sc1ccccc1)c1ccccc1)c1ccc(Cl)cc1	6.8%	0.0%	?	-3.5%	-1.2%	4.8%
Cc1cccc(NC(=O)C2CCC(CNS(=O)(=O)c3csc(C(N)=O)c3)CC2)c1C (configuration not stated)	nt	4.7%	nt	-0.5%	nt	nt
Cc1ccc(-n2c(CCc3ccccc3)n[nH]c2=S)cc1C	9.9%	-7.4%	-2.3%	?	14.1µM*	?
O=C(CCC1N=C2c3ccccc3N=C(SCc3ccc(Cl)cc3)N2C1=O)N1CCN(c2ccccc2)CC1 (configuration not stated)	nt	1.3%	nt	1.7%	nt	nt
O=C(CSc1nnc(-c2ccco2)o1)c1ccc(F)c(F)c1	0.6%	-20.3%	5.9%	7.6%	-6.7%	2.0%
